# “And” between values parts separate entries of the source, which are not always exact repeats. Equal entries are not always repeated. Where a structure was tested more than once in an assay, its records may differ in their call. The source made the active and inactive calls. Rule for the calls: active = hit-call score of the fitted dose curve at least 0.9, where 1 is the maximum; inactive = score below 0.9.
# How the values were obtained:
# [1] = ATG_E_Box_CIS: Attagene CIS-FACTORIAL HepG2 Assay for human Enhancer Box (E-box) (AID 2282936); conditions: HepG2 E-box cis-reporter transcription, actives raise or lower the signal
# Outline: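 Transiently transfected HepG2, endogenous TF-driven reporters, 24 h dosing. Readout: RT-PCR plus capillary electrophoresis of fluorescent reporter fragments. Gain or loss of signal fitted bidirectionally against DMSO baseline.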
# [2] = ATG_M_61_CIS: Attagene CIS-FACTORIAL HepG2 Assay for M61 Transcription Factor (Internal Marker) (AID 2282937); conditions: HepG2 Attagene CIS-FACTORIAL M61 internal marker reporter; actives raise or lower the signal
# Outline: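 Background-control endpoint: HepG2 cells with cis-regulated reporter constructs, 24 h exposure, reporter mRNA detected via fluorescent primer extension and capillary electrophoresis; values from bidirectional fitting with DMSO baseline.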
# [3] = ATG_EGR_CIS: Attagene CIS-FACTORIAL HepG2 Assay for human Early Growth Response 1 (EGR1) (AID 2282938); conditions: HepG2 Attagene CIS-FACTORIAL EGR reporter mRNA; actives raise or lower the signal
# Outline: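 Endpoint derived by bidirectional fitting versus DMSO vehicle. Method: cis-promoter reporter units transfected into HepG2, 24 h dosing, RNA isolation, RT-PCR with 6-FAM primer extension and HpaI digestion, then capillary electrophoresis fluorescence detection.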
# [4] = ATG_M_19_CIS: Attagene CIS-FACTORIAL HepG2 Assay for M19 Transcription Factor (Internal Marker) (AID 2282939); conditions: HepG2 Attagene CIS-FACTORIAL M19 internal marker reporter; actives raise or lower the signal
# Outline: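 Background-control endpoint from a multiplexed HepG2 reporter panel. Cells carrying cis-regulated reporter constructs are treated 24 h, then reporter transcripts are amplified, fluorescently labelled and sized by capillary electrophoresis. DMSO defines baseline.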
# [5] = ATG_ERE_CIS: Attagene CIS-FACTORIAL HepG2 Assay for Estrogen Response Element (ERE) (AID 2282940); conditions: HepG2 ERE cis-reporter, Attagene RNA transcript; actives raise or lower the signal
# Outline: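 Cells used were human hepatoma HepG2, transfected with multiple reporter transcription units under cis-regulatory promoters. Reporter mRNA, read 24 h post-dosing via fluorescent RT-PCR products on capillary electrophoresis, was fitted bidirectionally relative to DMSO.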
# [6] = ATG_Ets_CIS: Attagene CIS-FACTORIAL HepG2 Assay for human Erythroblast Transformation Specific (ETS) (AID 2282941); conditions: HepG2 ETS cis-reporter transcription, actives raise or lower the signal
# Outline: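 Multiplexed reporter transcript profiling: HepG2, 24 h treatment, total RNA to cDNA, PCR, 6-FAM labelling, HpaI cut, capillary electrophoresis. Gain- or loss-of-signal fitted against DMSO.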
# [7] = target: Hepatocyte nuclear factor 3-beta (Homo sapiens) (UniProt Q9Y261); assay: ATG_FoxA2_CIS: Attagene CIS-FACTORIAL HepG2 Assay for human Forkhead box A2 (FOXA2) (AID 2282942); conditions: HepG2 cis-reporter transcription factor activity, 24 h; actives raise or lower the signal
# Outline: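 Measured: reporter mRNA induction or loss in HepG2 transiently carrying multiple cis-regulated reporter units, 24 h after dosing. Quantified by RT-PCR plus capillary electrophoresis, normalised to DMSO.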
# [8] = ATG_FoxO_CIS: Attagene CIS-FACTORIAL HepG2 Assay for human Forkhead box O (FoxO) (AID 2282943); conditions: HepG2 Attagene cis-reporter, FoxO element, mRNA; actives raise or lower the signal
# Outline: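 Transfected HepG2 reporter cells exposed to test chemical for 24 h; reporter RNA measured by reverse transcription, PCR and fluorescent capillary electrophoresis; curves fitted for increases and decreases against DMSO.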
# [9] = ATG_GATA_CIS: Attagene CIS-FACTORIAL HepG2 Assay for human GATA Binding Protein (AID 2282944); conditions: HepG2 GATA cis-element reporter, Attagene multiplex mRNA; actives raise or lower the signal
# Outline: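 Endogenous transcription factor activity was captured through cis-promoter-driven reporters in transfected HepG2 cells. After 24 h exposure, reporter transcripts were quantified by RT-PCR with fluorescent capillary electrophoresis, and responses fitted both directions against DMSO.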
# [10] = ATG_GLI_CIS: Attagene CIS-FACTORIAL HepG2 Assay for human Zinc Finger Protein GLI1 (AID 2282945); conditions: HepG2, Attagene cis-factorial reporter mRNA, GLI element; actives raise or lower the signal
# Outline: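 Transiently transfected HepG2 cells report endogenous transcription factor activity via cis-element-driven reporter units. After 24 h compound exposure, reporter mRNA was measured by RT-PCR with capillary electrophoresis; bidirectional fitting against DMSO baseline.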
# [11] = target: Bile acid receptor (Homo sapiens) (UniProt Q96RI1); assay: ATG_IR1_CIS: Attagene CIS-FACTORIAL HepG2 Assay for human Nuclear Receptor Subfamily 1 Group H Member 4 (NR1H4), IR1 submotif (AID 2282946); conditions: IR1 reporter transcription, actives raise or lower the signal
# Outline: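 Fluorescence of capillary-separated, HpaI-digested RT-PCR reporter products gave IR1-element mRNA induction in HepG2 cells 24 h after dosing. Endogenous transcription factors drove the cis-regulated reporters; activity was fitted bidirectionally against DMSO.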
# [12] = ATG_GRE_CIS: Attagene CIS-FACTORIAL HepG2 Assay for human Glucocorticoid Response Elements (GRE) (AID 2282947); conditions: HepG2 GRE cis-reporter, Attagene multiplex mRNA; actives raise or lower the signal
# Outline: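 Read-out: fluorescent reporter-transcript fragments separated by capillary electrophoresis after RT-PCR. Transiently transfected HepG2 cells carrying cis-element-driven reporter units were dosed for 24 h; gain or loss of signal fitted against DMSO control.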
# [13] = ATG_ISRE_CIS: Attagene CIS-FACTORIAL HepG2 Assay for human Interferon Regulatory Factor 1 (IRF1) binding to an Interferon-Stimulated Response Element (ISRE) (AID 2282948); conditions: HepG2 ISRE cis-reporter (Attagene), mRNA transcription readout; actives raise or lower the signal
# Outline: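 Signal reflects induction or loss of ISRE-linked reporter mRNA in transiently transfected HepG2 cells after a 24 h treatment, detected by fluorescent RT-PCR fragments on capillary electrophoresis and normalised to DMSO.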
# [14] = ATG_M_32_CIS: Attagene CIS-FACTORIAL HepG2 Assay for M32 Transcription Factor (Internal Marker) (AID 2282949); conditions: HepG2 Attagene cis-factorial M32 reporter, mRNA; actives raise or lower the signal;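 note: background control marker of the multiplexed CIS panel rather than a real target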
# Outline: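 Using DMSO as baseline, bidirectional curve fits were applied to reporter mRNA signals. These came from transiently transfected HepG2 cells exposed for 24 h, with RNA analysed by RT-PCR, FAM primer extension, HpaI digestion and CE.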
# [15] = ATG_M_06_CIS: Attagene CIS-FACTORIAL HepG2 Assay for M06 Transcription Factor (Internal Marker) (AID 2282950); conditions: HepG2 Attagene CIS-FACTORIAL M06 internal marker reporter; actives raise or lower the signal
# Outline: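 Steps: transfect HepG2 with multiplexed cis-element reporter constructs; dose chemical 24 h; extract RNA with DNase treatment; reverse-transcribe, PCR-amplify, 6-FAM label, HpaI digest; separate fragments by capillary electrophoresis. Activity fitted both directions versus DMSO.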
# [16] = target: Hypoxia-inducible factor 1-alpha (Homo sapiens) (UniProt Q16665); assay: ATG_HIF1a_CIS: Attagene CIS-FACTORIAL HepG2 Assay for human Hypoxia Inducible Factor 1 (HIF1A) (AID 2282951); conditions: HepG2 Attagene cis-factorial HIF1a reporter transcription; actives raise or lower the signal
# Outline: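 Dosed 24 h, transfected HepG2 cells yielded total RNA whose reporter transcripts were RT-PCR-amplified and sized by capillary electrophoresis using fluorescent labelling; DMSO defined baseline, with gain and loss of signal both fitted.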
# [17] = target: Hepatocyte nuclear factor 6 (Homo sapiens) (UniProt Q9UBC0); assay: ATG_HNF6_CIS: Attagene CIS-FACTORIAL HepG2 Assay for human Hepatocyte Nuclear Factor 6 (HNF6) (AID 2282952); conditions: HepG2 Attagene cis-factorial HNF6 reporter transcription; actives raise or lower the signal
# Outline: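 Endogenous transcription factor activity in human HepG2 liver cells was captured through cis-regulated reporter constructs. After 24 h treatment, reporter mRNA was measured by RT-PCR with capillary electrophoresis, and activity was fitted in both directions relative to DMSO.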
# [18] = target: Heat shock factor protein 1 (Homo sapiens) (UniProt Q00613); assay: ATG_HSE_CIS: Attagene CIS-FACTORIAL HepG2 Assay for human Heat Shock Transcription Factor 1 (HSE) (AID 2282953); conditions: HepG2 HSE cis-reporter, Attagene RNA transcription; actives raise or lower the signal
# Outline: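 Cells were transfected with cis-element-driven reporter constructs, dosed for 24 h, then total RNA was reverse-transcribed and reporter cDNA amplified, FAM-labelled and digested with HpaI. Fragments were resolved by capillary electrophoresis; gain or loss was fitted against DMSO.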
# [19] = ATG_MRE_CIS: Attagene CIS-FACTORIAL HepG2 Assay for human Metal Responsive Element (MRE) (AID 2282954); conditions: HepG2 MRE cis-reporter transcription, Attagene multiplex; actives raise or lower the signal
# Outline: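 RT-PCR/capillary electrophoresis readout of reporter mRNA, 24 h post-dosing, in HepG2 cells transfected with multiplexed cis-regulated reporter constructs. Gain or loss of signal fitted bidirectionally against DMSO baseline.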
# [20] = ATG_PBREM_CIS: Attagene CIS-FACTORIAL HepG2 Assay for human Phenobarbital-responsive Enhancer Module (PBREM) (AID 2282955); conditions: HepG2 PBREM cis-reporter, Attagene multiplexed transcription; actives raise or lower the signal
# Outline: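 Transfected liver-derived HepG2 cells exposed 24 h; PBREM reporter transcript quantified via RT-PCR and capillary electrophoresis, with activity in either direction referenced to DMSO.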
# Bile acid receptor (Homo sapiens), sequence (Q96RI1 whole entry, looked up): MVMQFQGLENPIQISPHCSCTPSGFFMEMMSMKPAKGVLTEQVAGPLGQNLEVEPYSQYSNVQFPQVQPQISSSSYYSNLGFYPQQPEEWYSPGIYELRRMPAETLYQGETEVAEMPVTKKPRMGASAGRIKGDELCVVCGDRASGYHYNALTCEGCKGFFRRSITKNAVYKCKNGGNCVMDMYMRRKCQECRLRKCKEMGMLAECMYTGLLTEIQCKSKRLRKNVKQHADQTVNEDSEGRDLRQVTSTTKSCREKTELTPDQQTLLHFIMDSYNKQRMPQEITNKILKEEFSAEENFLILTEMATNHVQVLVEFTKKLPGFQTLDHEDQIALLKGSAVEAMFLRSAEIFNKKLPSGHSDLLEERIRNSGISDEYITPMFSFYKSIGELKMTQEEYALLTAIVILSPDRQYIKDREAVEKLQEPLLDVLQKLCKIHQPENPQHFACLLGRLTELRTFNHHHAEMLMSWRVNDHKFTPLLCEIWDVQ
# Hepatocyte nuclear factor 6 (Homo sapiens), sequence (Q9UBC0 whole entry, looked up): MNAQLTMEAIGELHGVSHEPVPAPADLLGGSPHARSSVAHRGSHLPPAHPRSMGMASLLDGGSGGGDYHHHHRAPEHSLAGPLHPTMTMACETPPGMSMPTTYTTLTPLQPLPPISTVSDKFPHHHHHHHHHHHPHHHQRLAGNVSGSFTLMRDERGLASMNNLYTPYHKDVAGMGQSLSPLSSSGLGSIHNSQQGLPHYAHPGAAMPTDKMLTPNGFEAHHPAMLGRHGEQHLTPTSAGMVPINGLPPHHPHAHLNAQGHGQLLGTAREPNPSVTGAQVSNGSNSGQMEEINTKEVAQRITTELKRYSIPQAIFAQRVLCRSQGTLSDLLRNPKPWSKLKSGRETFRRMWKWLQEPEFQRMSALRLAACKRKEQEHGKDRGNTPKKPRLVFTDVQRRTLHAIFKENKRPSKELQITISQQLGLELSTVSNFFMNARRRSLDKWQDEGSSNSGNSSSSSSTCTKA
# Hypoxia-inducible factor 1-alpha (Homo sapiens), sequence (Q16665 whole entry, looked up): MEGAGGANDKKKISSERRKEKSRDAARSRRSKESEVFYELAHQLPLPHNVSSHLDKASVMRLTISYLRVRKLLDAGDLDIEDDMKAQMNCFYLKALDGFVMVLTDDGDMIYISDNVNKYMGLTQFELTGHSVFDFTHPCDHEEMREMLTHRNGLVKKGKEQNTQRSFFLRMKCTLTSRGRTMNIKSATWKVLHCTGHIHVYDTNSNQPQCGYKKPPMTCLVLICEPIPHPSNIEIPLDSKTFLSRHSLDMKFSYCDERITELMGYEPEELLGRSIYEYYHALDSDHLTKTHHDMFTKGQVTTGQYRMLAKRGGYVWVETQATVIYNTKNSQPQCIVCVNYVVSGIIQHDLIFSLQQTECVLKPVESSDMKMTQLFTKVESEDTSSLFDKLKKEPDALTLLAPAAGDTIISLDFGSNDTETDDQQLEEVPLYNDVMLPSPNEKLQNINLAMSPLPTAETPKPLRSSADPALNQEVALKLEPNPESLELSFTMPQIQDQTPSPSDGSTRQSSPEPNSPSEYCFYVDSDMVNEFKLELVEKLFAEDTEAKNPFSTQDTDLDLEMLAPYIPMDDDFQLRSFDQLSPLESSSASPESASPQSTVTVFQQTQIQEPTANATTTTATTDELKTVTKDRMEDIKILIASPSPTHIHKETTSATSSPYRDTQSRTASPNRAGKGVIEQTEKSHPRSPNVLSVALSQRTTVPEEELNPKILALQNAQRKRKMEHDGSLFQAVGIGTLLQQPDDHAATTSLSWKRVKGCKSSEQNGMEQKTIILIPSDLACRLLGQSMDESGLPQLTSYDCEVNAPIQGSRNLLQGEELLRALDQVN
# Hepatocyte nuclear factor 3-beta (Homo sapiens), sequence (Q9Y261 whole entry, looked up): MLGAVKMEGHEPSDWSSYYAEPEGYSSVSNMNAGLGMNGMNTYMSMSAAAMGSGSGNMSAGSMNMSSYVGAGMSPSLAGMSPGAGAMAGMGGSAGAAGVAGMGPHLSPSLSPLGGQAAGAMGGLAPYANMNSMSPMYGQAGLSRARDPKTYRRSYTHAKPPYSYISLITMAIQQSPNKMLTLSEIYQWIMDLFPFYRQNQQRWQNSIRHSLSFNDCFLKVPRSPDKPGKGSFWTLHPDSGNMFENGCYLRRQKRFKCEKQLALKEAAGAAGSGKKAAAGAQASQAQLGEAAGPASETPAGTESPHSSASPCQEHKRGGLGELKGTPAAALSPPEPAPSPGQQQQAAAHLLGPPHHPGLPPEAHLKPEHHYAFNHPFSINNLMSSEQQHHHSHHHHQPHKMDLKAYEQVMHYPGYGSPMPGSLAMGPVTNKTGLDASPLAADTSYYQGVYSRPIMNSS
# Heat shock factor protein 1 (Homo sapiens), sequence (Q00613 whole entry, looked up, the tested form may be a part): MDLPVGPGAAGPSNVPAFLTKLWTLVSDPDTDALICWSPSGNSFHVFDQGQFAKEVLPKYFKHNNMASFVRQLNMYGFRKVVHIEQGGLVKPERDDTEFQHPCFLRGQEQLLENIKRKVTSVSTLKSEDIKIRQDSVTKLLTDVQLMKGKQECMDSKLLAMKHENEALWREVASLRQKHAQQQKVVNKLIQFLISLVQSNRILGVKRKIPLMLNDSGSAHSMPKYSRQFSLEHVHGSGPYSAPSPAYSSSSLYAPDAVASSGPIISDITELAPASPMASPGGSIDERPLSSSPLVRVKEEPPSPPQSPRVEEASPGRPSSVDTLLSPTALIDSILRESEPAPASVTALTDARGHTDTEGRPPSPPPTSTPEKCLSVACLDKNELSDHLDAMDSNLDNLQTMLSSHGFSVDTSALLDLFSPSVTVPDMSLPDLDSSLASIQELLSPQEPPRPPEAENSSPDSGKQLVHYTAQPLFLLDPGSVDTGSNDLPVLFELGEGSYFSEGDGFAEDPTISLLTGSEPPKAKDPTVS
structure (smiles),measurement,setting,value
CCCCCCC(CCCCCCCCCCC(=O)OCC(COC(C)=O)OC(C)=O)OC(C)=O (stereo not drawn),outcome,[1],inactive
same,outcome,[2],inactive
same,outcome,[3],inactive
same,outcome,[4],inactive
same,outcome,[5],inactive
same,outcome,[6],inactive
same,outcome,[7],inactive
same,outcome,[8],inactive
same,outcome,[9],inactive
same,outcome,[10],inactive
same,outcome,[11],inactive
same,outcome,[12],inactive
same,outcome,[13],inactive
same,outcome,[14],inactive
same,outcome,[15],inactive
same,outcome,[16],inactive
same,outcome,[17],inactive
same,AC50,[18],90.7 µM (active)
same,outcome,[19],inactive
Cc1ccc(C(C)(C)C)c(O)c1,outcome,[1],inactive
same,outcome,[2],inactive
same,AC50,[3],158 µM (active)
same,outcome,[4],inactive
same,AC50,[5],25.1 µM (active)
same,AC50,[6],63.7 µM (active)
same,outcome,[7],inactive
same,outcome,[8],inactive
same,outcome,[9],inactive
same,outcome,[10],inactive
same,outcome,[11],inactive
same,AC50,[13],138 µM (active)
same,outcome,[14],inactive
same,outcome,[15],inactive
same,outcome,[16],inactive
same,outcome,[17],inactive
same,outcome,[18],inactive
same,AC50,[19],145 µM (active)
same,AC50,[20],150 µM (active)
CC(=O)[C@@]1(O)CC[C@H]2[C@@H]3CCC4=CC(=O)CC[C@]4(C)[C@H]3CC[C@@]21C,AC50,[1],4.34 µM (active) and 27 µM (active) and 33.6 µM (active)
same,outcome,[1],inactive
same,outcome,[2],inactive
same,outcome,[3],inactive
same,outcome,[4],inactive
same,outcome,[6],inactive
same,outcome,[7],inactive
same,outcome,[8],inactive
same,outcome,[9],inactive
same,outcome,[10],inactive
same,outcome,[12],inactive
same,outcome,[13],inactive
same,outcome,[14],inactive
same,outcome,[15],inactive
same,outcome,[17],inactive
same,outcome,[18],inactive
OCC(CO)n1cnc(-c2ccc(F)cc2)c1-c1ccnc(Oc2ccccc2)n1,outcome,[1],inactive
same,outcome,[2],inactive
same,outcome,[3],inactive
same,outcome,[4],inactive
same,outcome,[5],inactive
same,outcome,[6],inactive
same,outcome,[7],inactive
same,outcome,[8],inactive
same,outcome,[9],inactive
same,outcome,[10],inactive
same,outcome,[12],inactive
same,outcome,[13],inactive
same,outcome,[14],inactive
same,outcome,[15],inactive
same,outcome,[16],inactive
same,outcome,[17],inactive
same,outcome,[18],inactive
same,outcome,[19],inactive
same,outcome,[20],inactive
c1ccc2occc2c1,outcome,[1],inactive
same,outcome,[2],inactive
same,outcome,[3],inactive
same,outcome,[4],inactive
same,outcome,[5],inactive
same,outcome,[6],inactive
same,outcome,[7],inactive
same,outcome,[8],inactive
same,outcome,[9],inactive
same,outcome,[10],inactive
same,outcome,[11],inactive
same,outcome,[13],inactive
same,outcome,[14],inactive
same,outcome,[15],inactive
same,outcome,[16],inactive
same,outcome,[17],inactive
same,outcome,[18],inactive
same,outcome,[19],inactive
same,outcome,[20],inactive
CCc1nc(N)nc(N)c1-c1ccc(Cl)cc1,outcome,[1],inactive
same,outcome,[2],inactive
same,AC50,[3],32.8 µM (active)
same,outcome,[4],inactive
same,outcome,[5],inactive
same,outcome,[6],inactive
same,outcome,[7],inactive
same,outcome,[8],inactive
same,outcome,[9],inactive
same,outcome,[10],inactive
same,outcome,[11],inactive
same,outcome,[12],inactive
same,AC50,[13],100 µM (active)
same,outcome,[15],inactive
same,AC50,[17],100 µM (active)
same,outcome,[18],inactive
same,AC50,[19],100 µM (active)
same,outcome,[20],inactive
Cc1c(C)c2c(c(C)c1O)CCC(C)(COc1ccc(CC3SC(=O)NC3=O)cc1)O2 (stereo not drawn),outcome,[1],inactive
same,outcome,[2],inactive
same,outcome,[3],inactive
same,outcome,[4],inactive
same,AC50,[5],0.221 µM (active)
same,outcome,[6],inactive
same,outcome,[7],inactive
same,outcome,[8],inactive
same,outcome,[9],inactive
same,outcome,[10],inactive
same,outcome,[11],inactive
same,outcome,[13],inactive
same,outcome,[14],inactive
same,outcome,[15],inactive
same,outcome,[16],inactive
same,outcome,[17],inactive
same,AC50,[19],17.4 µM (active)
same,outcome,[20],inactive
